The supplement of paper PMC11732987, “Enantioselective OTUD7B fragment discovery through chemoproteomics screening and high-throughput optimisation” (Communications Chemistry, 2025)

Key:
Assay in all cases: log2 ratio of Biotin-Ahx-Ub-VS probe labelling (fragment/DMSO); higher = less target engagement (more negative = stronger competition), active = hit call of the paper (q ≤ 0.05, log2 ratio ≤ -1)
Conditions in all cases: compound concentration: 200 uM; treatment time: 3 h
USP34 = USP34 (UniProt Q70CQ2)
USP34, sequence (Q70CQ2 whole entry, the tested form may be a part): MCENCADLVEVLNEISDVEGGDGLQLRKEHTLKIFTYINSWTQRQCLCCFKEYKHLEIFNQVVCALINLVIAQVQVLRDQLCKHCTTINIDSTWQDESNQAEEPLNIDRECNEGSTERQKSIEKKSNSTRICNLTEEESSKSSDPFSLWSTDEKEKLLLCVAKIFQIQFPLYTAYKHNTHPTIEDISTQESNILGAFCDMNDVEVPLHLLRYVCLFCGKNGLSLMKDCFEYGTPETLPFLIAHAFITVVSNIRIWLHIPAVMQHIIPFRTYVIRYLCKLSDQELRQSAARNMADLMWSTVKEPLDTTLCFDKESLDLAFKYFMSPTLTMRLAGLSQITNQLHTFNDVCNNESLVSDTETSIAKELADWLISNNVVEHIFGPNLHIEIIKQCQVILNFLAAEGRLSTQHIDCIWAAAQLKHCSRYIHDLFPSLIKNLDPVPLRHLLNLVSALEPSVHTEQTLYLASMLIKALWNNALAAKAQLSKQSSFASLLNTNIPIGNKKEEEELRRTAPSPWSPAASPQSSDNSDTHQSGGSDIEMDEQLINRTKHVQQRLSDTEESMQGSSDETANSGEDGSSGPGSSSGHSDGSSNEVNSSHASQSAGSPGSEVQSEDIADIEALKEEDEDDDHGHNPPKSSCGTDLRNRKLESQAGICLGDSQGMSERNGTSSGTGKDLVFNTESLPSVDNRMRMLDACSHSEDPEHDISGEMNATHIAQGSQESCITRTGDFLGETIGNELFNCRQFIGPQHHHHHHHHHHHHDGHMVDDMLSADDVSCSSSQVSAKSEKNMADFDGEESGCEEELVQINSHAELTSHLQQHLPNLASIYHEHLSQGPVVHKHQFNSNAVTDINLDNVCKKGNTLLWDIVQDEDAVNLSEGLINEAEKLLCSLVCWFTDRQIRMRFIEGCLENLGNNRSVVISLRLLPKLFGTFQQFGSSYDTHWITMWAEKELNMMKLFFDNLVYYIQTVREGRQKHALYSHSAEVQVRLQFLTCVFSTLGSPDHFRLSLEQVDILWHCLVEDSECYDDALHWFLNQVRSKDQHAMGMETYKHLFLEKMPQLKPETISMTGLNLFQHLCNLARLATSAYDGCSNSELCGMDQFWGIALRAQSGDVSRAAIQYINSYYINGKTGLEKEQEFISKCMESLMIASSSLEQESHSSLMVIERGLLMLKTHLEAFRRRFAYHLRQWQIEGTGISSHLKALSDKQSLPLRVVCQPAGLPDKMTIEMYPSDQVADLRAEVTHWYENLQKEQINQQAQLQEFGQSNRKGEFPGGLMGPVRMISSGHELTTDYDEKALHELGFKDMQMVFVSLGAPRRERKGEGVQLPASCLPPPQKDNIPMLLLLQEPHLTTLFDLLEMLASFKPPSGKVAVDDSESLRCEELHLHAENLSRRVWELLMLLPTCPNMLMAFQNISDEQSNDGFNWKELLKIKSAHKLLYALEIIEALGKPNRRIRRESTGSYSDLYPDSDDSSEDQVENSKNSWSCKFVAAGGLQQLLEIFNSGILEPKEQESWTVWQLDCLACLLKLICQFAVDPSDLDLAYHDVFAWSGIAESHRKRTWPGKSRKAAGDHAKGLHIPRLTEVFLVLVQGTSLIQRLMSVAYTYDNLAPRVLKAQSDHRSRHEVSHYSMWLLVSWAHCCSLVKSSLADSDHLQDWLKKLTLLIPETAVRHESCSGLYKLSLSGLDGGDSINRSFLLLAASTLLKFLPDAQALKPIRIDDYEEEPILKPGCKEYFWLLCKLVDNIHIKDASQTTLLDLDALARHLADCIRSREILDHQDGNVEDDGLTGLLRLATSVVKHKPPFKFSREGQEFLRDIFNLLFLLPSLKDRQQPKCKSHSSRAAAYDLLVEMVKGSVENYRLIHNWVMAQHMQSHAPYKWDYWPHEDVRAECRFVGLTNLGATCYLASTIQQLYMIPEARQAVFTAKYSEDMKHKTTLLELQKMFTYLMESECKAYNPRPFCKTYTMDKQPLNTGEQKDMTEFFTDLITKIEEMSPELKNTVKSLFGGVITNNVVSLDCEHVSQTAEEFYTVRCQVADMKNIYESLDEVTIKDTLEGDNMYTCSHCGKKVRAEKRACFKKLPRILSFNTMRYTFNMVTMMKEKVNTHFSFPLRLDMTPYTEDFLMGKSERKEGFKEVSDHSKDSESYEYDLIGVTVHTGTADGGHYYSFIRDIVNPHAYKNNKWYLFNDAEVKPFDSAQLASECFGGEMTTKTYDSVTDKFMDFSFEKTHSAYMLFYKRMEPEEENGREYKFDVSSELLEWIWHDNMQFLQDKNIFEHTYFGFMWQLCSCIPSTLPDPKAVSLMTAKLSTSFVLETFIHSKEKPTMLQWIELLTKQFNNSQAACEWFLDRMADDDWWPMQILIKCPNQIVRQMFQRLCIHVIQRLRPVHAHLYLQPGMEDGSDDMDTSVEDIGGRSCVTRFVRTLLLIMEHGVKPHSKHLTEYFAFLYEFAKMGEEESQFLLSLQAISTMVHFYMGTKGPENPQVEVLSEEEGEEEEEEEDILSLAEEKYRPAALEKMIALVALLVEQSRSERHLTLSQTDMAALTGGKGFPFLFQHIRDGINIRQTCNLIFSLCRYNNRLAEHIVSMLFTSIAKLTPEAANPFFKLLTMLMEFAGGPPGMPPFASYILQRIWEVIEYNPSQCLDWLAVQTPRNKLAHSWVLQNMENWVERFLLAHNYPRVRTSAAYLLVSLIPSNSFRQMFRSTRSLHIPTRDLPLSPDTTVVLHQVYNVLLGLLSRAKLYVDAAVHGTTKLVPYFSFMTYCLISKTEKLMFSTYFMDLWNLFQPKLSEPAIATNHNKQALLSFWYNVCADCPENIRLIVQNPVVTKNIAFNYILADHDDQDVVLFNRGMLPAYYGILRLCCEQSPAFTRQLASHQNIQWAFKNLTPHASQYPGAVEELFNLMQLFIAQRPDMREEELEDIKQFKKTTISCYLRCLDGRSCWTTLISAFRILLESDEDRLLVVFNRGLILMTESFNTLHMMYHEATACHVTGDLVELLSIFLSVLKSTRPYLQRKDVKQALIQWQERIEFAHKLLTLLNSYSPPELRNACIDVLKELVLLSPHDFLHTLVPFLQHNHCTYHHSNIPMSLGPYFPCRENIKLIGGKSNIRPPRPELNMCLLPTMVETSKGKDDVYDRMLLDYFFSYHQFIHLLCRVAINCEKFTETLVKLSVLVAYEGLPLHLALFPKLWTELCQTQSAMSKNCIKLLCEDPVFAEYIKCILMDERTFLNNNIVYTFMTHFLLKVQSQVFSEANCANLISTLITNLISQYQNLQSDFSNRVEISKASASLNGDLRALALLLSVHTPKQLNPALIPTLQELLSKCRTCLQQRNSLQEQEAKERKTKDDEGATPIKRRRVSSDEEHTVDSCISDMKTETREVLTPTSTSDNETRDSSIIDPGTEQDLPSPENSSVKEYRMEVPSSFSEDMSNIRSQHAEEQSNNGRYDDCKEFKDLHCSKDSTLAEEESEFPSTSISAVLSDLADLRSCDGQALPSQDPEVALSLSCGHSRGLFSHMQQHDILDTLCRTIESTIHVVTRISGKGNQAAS
In short: (§1)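 The table lists average log2 ratios of fragment over vehicle, from an unpaired t-test on global-median-normalised Spectronaut label-free quantities. Proteins with ≥2 unique peptides were used. Samples were HEK293T lysate (495 µg) treated in triplicate with fragment at 200 µM or vehicle for 3 h, then with Biotin-Ahx-Ub-VS (0.5 µM final) for 1 h, with labelled DUBs NeutrAvidin-enriched and run by diaPASEF LC-MS/MS.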

USP36 = molecular target: T1, USP36 (UniProt Q9P275)
T1 sequence (whole entry): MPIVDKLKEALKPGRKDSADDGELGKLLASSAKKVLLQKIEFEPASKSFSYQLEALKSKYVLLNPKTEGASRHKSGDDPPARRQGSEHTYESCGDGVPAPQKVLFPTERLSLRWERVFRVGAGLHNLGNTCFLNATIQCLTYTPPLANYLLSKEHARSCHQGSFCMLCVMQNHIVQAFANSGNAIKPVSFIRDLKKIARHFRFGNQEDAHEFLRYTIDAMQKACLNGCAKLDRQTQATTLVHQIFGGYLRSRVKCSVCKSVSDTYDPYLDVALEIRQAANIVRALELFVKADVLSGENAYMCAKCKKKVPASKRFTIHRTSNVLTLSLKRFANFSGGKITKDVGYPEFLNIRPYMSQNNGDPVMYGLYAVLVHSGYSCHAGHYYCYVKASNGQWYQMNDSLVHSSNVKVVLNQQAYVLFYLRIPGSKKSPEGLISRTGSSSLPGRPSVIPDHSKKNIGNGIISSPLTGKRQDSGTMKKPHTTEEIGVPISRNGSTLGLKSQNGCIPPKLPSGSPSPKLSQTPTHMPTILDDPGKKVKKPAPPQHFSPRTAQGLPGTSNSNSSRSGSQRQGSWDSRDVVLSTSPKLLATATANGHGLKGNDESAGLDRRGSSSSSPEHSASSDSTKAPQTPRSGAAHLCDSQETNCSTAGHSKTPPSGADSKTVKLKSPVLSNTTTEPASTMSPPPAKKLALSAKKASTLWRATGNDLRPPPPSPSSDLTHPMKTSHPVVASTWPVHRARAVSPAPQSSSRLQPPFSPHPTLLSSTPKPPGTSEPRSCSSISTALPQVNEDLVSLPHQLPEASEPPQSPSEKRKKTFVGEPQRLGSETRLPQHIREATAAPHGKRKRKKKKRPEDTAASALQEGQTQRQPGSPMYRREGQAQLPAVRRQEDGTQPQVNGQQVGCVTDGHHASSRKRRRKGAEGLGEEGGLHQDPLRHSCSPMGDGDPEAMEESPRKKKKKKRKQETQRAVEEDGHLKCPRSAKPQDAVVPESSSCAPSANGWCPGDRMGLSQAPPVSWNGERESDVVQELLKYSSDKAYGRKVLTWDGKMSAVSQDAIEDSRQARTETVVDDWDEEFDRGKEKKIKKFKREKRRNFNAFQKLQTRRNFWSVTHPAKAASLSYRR
In short: as §1

USP38 = molecular target: T2, USP38 (UniProt Q8NB14)
T2 sequence (whole entry): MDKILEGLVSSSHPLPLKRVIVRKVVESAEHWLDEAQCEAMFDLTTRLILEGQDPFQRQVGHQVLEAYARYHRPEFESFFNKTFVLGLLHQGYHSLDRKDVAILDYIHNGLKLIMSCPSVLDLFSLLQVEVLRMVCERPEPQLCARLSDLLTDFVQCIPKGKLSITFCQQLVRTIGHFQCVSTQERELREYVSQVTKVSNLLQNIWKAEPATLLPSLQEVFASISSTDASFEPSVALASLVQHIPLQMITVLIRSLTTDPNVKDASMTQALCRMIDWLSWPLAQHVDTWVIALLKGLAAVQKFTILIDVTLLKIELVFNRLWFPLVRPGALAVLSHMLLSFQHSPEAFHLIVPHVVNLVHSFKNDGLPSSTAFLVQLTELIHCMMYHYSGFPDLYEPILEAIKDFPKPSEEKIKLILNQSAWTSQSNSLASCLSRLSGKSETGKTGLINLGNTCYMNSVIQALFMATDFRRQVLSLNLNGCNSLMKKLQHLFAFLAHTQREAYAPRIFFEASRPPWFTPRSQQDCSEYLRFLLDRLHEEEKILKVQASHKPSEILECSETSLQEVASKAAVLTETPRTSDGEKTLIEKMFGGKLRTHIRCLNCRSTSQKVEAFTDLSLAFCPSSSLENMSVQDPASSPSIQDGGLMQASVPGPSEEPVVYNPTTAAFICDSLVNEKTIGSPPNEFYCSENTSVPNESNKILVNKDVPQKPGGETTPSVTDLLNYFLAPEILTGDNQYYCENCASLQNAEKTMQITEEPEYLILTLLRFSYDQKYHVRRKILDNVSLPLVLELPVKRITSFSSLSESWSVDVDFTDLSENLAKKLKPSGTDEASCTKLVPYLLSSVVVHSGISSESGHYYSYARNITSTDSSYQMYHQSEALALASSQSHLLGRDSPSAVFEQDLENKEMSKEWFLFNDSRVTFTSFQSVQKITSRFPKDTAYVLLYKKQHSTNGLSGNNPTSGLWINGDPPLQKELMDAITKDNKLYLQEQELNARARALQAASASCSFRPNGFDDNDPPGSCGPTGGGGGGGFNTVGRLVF
In short: as §1

USP39 = molecular target: T3, USP39 (UniProt Q53GS9)
T3 sequence (whole entry): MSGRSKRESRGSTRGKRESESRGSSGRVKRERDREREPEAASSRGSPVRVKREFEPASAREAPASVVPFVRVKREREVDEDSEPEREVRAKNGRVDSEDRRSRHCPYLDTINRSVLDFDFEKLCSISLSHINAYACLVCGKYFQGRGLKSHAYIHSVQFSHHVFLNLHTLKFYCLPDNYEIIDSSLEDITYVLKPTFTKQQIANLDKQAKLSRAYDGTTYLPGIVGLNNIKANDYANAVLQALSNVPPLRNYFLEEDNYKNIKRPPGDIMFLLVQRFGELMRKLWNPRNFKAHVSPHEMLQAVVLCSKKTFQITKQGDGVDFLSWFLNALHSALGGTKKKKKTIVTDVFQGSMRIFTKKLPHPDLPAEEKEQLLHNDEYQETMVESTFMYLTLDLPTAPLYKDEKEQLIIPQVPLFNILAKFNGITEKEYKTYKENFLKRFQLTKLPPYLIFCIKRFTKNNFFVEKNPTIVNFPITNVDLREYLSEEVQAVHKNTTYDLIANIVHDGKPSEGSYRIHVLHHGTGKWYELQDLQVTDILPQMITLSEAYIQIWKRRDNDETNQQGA
In short: as §1

USP4 = molecular target: T4, USP4 (UniProt Q13107)
T4 sequence (whole entry): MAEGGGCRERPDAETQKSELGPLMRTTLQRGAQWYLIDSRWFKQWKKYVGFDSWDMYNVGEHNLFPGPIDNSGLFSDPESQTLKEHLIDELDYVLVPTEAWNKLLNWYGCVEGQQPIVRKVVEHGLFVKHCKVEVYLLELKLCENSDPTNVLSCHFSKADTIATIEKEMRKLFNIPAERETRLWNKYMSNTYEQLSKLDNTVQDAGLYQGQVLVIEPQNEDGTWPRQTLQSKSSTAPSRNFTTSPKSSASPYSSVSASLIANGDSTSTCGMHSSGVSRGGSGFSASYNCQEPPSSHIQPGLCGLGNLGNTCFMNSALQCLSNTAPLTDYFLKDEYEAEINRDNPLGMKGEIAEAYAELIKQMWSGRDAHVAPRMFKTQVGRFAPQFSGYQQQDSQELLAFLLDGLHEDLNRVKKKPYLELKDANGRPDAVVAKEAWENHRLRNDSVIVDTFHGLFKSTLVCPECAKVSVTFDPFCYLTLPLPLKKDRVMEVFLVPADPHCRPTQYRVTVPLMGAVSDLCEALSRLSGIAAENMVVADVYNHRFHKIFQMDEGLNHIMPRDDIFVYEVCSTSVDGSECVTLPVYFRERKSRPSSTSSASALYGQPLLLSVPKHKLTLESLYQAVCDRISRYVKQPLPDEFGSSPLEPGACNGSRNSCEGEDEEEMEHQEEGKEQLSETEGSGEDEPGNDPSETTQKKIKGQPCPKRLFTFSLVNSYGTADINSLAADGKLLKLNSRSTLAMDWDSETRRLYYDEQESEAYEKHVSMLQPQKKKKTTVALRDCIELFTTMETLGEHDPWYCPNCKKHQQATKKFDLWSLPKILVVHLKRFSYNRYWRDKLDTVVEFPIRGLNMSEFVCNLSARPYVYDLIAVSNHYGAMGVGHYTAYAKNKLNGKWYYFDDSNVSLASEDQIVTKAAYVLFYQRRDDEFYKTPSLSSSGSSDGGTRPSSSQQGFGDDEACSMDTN
In short: as §1

Measured: log2 ratio of Biotin-Ahx-Ub-VS probe labelling

O=C(CCl)N1CCC[C@@H]1c1ccon1
inactive: USP34 -0.0339 | USP36 -0.122 | USP38 -0.189 | USP39 0.0959 | USP4 -0.394
